Potency data for 29 compounds are collected here from PubChem BioAssay AID1494157 (National Center for Advancing Translational Sciences (NCATS), 2020).

The experiment can be described thus: Confirmatory qHTS for inhibitors of MERS-S pseudo-typed particle cell entry. On the technique in general: qHTS replaces the single test concentration by a dilution series.

Inconclusive results are not listed. Calls of active or inactive are those of the source. Calls follow the shape of the full dose curve.

Take `O=c1c(C2CC(c3ccc(-c4ccc(Br)cc4)cc3)Cc3ccccc32)c(O)sc2ccccc12` (centres undefined): the Potency was 9.61 µM (active). With `CN1CCC(=C2c3ccccc3CCc3sccc32)CC1`, the Potency is 15.2 µM (active). Regarding `CN(C)CCOC(c1ccccc1)c1ccc(Br)cc1` (centres undefined), the Potency was 17.1 µM (active). For the compound `C[C@@H]1CCO[C@H]2Cn3cc(C(=O)NCc4ccc(F)cc4F)c(=O)c(O)c3C(=O)N12`, the Potency was 0.0043 µM (active). In the case of `CCCCCCOC(=O)NC(=N)c1ccc(NCc2nc3cc(C(=O)N(CCC(=O)OCC)c4ccccn4)ccc3n2C)cc1`, the Potency is 19.2 µM (active). On to `CCCCCCCCCCCC[n+]1ccc2ccccc2c1`, for which the Potency is 1.36 µM (active). With `Cc1cn([C@H]2C[C@H](N=[N+]=[N-])[C@@H](CO)O2)c(=O)[nH]c1=O`, the Potency was 0.242 µM (active).

As to `CC(=O)[C@]1(O)Cc2c(O)c3c(c(O)c2[C@@H](O[C@H]2C[C@H](N)[C@H](O)[C@H](C)O2)C1)C(=O)c1ccccc1C3=O`, the Potency is 2.15 µM (active). On to `CC(C)(C)C(=O)OCOP(=O)(COCCn1cnc2c(N)ncnc21)OCOC(=O)C(C)(C)C`, for which the Potency is 0.0304 µM (active). Turning to `COc1cccc2c1C(=O)c1c(O)c3c(c(O)c1C2=O)C[C@@](O)(C(=O)CO)CC3OC1CC(N2CCOC(OC)C2)C(O)C(C)O1` (some centres undefined), the Potency was 0.215 µM (active). Consider `O=C(Nc1ccc([N+](=O)[O-])cc1Cl)c1cc(Cl)ccc1O`, for which the Potency was 0.857 µM (active). Take `CCc1c2c(nc3ccc(OC(=O)N4CCC(N5CCCCC5)CC4)cc13)-c1cc3c(c(=O)n1C2)COC(=O)[C@]3(O)CC`: the Potency was 15.2 µM (active). Turning to `COc1cccc2c1C(=O)c1c(O)c3c(c(O)c1C2=O)C[C@@](O)(C(=O)CO)C[C@@H]3O[C@H]1C[C@H](N)[C@H](OC2CCCCO2)[C@H](C)O1` (some centres undefined), the Potency entry was “inactive”.

In the case of `COC(=O)C1=C(C)NC(C)=C(C(=O)OCC(C)C)C1c1ccccc1[N+](=O)[O-]` (centres undefined), the Potency was 19.2 µM (active). Turning to `CCCCc1oc2ccccc2c1C(=O)c1cc(I)c(OCCN(CC)CC)c(I)c1`, the Potency is 10.8 µM (active). Consider `CC(C)(C)c1ccc(C(=O)CCCN2CCC(OC(c3ccccc3)c3ccccc3)CC2)cc1`, for which the Potency was 3.41 µM (active). Regarding `O=c1[nH]c(=O)n([C@H]2C[C@H](O)[C@@H](CO)O2)cc1C(F)(F)F`, the Potency is 6.81 µM (active).

As to `COc1cccc2c1C(=O)c1c(O)c3c(c(O)c1C2=O)C[C@@](O)(C(C)=O)C[C@@H]3O[C@H]1C[C@H](N)[C@H](O)[C@H](C)O1`, the Potency was 3.83 µM (active). As for `COc1cc([C@@H]2c3cc4c(cc3C(O[C@@H]3O[C@@H]5CO[C@@H](c6cccs6)OC5[C@H](O)[C@H]3O)C3COC(=O)[C@@H]32)OCO4)cc(OC)c1O` (some centres undefined), the Potency is 0.271 µM (active).

As to `CC[C@@H]([C@H](C)O)n1ncn(-c2ccc(N3CCN(c4ccc(OC[C@@H]5CO[C@@](Cn6cncn6)(c6ccc(F)cc6F)C5)cc4)CC3)cc2)c1=O`, the Potency is 7.64 µM (active). In the case of `C=C1c2c(Cl)ccc(O)c2C(O)=C2C(=O)[C@@]3(O)C(O)=C(C(N)=O)C(=O)[C@@H](N(C)C)[C@@H]3[C@@H](O)[C@H]12` it was 19.2 µM (active).

As for `Cc1nn(C)c2c1C(c1ccccc1F)=NCC(=O)N2C`, the Potency is 10.8 µM (active). Turning to `COc1ccc2cc3[n+](cc2c1OC)CCc1cc2c(cc1-3)OCO2`, the Potency is 9.61 µM (active). As for `C/C=C(/C)C(=O)O[C@H]1C(C)=CC23C(=O)C(C=C(CO)[C@@H](O)[C@]12O)[C@H]1[C@@H](C[C@H]3C)C1(C)C` (some centres undefined), the Potency result is “inactive”. For the compound `CCSc1ccc2c(c1)N(CCCN1CCN(C)CC1)c1ccccc1S2`, the Potency is 13.6 µM (active).

Turning to `O=C1c2c(O)ccc(O)c2C(=O)c2c(NCCNCCO)ccc(NCCNCCO)c21`, the Potency was 0.961 µM (active). For `CCN1CCN(Cc2ccc(Nc3ncc(F)c(-c4cc(F)c5nc(C)n(C(C)C)c5c4)n3)nc2)CC1` the value was 0.482 µM (active); for `COc1cc(NS(C)(=O)=O)ccc1Nc1c2ccccc2nc2ccccc12`, 1.36 µM (active). For `COc1cc(N)c(Cl)cc1C(=O)NC1CCN(CCCOc2ccc(F)cc2)CC1OC` (centres undefined) the value was 15.2 µM (active).
